# Shown are actives, neighbours in structure and some others; about 2.1% of the full set was active somewhere.
# INS-1E GSIS act = GLuc luminescence reporter in INS-1E cells, primary screen for activators of glucose-dependent secretion of insulin; INS-1E GLuc reporter insulin secretion, 2-3 h; activation, % at 16.6 µM; 370,000 tested, 0.61% active; AID 743287;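 active = lowest replicate activation of at least 40%, so every replicate reaches that level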
# HIV Env fusion = inhibitors of HIV Env-mediated cell fusion; HeLa-JRFL Env/CEM21 cell fusion, luciferase; inhibition, % at 12.3 µM; 360,000 tested, 1.1% active;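 active = mean replicate inhibition score of at least 50 and every replicate individually at or above 50; inconclusive = only one of the two criteria met; inactive = mean below 50 and not all replicates reaching 50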
# AF4-AF9 inh = blocks AF4 peptide binding to human AF9 | P42568 | AlphaScreen, biotin-AF4 peptide binding to FLAG-AF9 | inhibition, % at 10 µM | 350,000 tested, 0.47% active;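 active = every replicate reaching a set inhibition limit, whatever the replicate mean, cut at about 25% in these data; inconclusive = mean inhibition reaches that limit but some replicates miss it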
# NSD2 inh = inhibitors of human histone methyltransferase NSD2. O96028. NSD2 peptide methylation, AlphaScreen, 120 min. inhibition, % at 12.5 µM. 310,000 tested, 0.54% active; in the data active = inhibition above about 50%
# PGC1a acetyl inh = lowers PGC1a acetylation signal in U2OS cells; AlphaScreen anti-acetyl-lysine; with virally co-expressed GCN5 acetyltransferase; inhibition, % at 15.6 µM; 350,000 tested, 0.17% active; AID 651687;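 active = every replicate shows inhibition of at least 40%; inconclusive = mean inhibition at least 40% but some replicate below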
# Numbers stand for hits; - = inactive; ? = inconclusive; . = no result given; [ ] = remark or other dose.
SMILES,INS-1E GSIS act,HIV Env fusion,AF4-AF9 inh,NSD2 inh,PGC1a acetyl inh
CCCCCCCOC(=O)c1nc(Cl)c(Cl)c(N)c1Cl,416.3,.,-,-,-
OCCOCCOCCn1c2ccccc2c2ccccc21,-,-,.,-,.
Fc1ccc(CN2CCN(c3ncnc4scc(-c5ccc(F)cc5)c34)CC2)cc1,-,-,-,-,-
COc1cccc(CNn2cnnc2)c1OCc1ccc(F)cc1,.,-,.,-,-
C[C@@H]1CN([C@@H](C)CO)C(=O)c2cc(N(C)C)ccc2O[C@H]1CN(C)Cc1ccccc1,-,-,-,.,-
O=C(C[C@@H]1CC[C@H]2[C@@H](COC[C@H](O)CN2S(=O)(=O)c2cccc(Cl)c2)O1)NCCCN1CCOCC1,-,.,-,.,-
CCCCOCC1CN(CCCC)S(=O)(=O)c2c(Oc3ccc(C(C)C)cc3)cccc2O1 (stereo not given),-,-,-,.,.
COc1cccc(NC(=O)C2(C)CCN2C(C)C)c1OC (stereo not given),-,-,-,-,-
C=CCN=c1scc(-c2ccccc2)n1/N=C/c1ccccn1,-,-,27.9,-,-
Cc1cc(C(=O)CN2C(=O)c3ccccc3S2(=O)=O)c(C)n1C(C)C,-,91.3,-,-,.
Cc1ccc2nc(N3CCN(C(=O)CCCC(=O)O)CC3)nc(-c3ccccc3)c2c1,57.3,-,-,-,.
COc1cc(/C=C2/C(=O)c3cccc([N+](=O)[O-])c3C2=O)c(Br)cc1O,-,-,.,55,.
Cc1noc(C)c1S(=O)(=O)Nc1ccc2c(c1)CC(=O)N([C@@H](C)CO)C[C@H](C)[C@H](CN(C)Cc1ccc(-c3ccccc3)cc1)O2,-,-,-,.,-
O=C(N/N=C\c1ccc(F)cc1)c1ccc(F)cc1,-,-,-,-,.
CC(C)(C)c1ccc(OCCC(=O)OCC(=O)NCc2ccccc2)cc1,-,-,-,-,.
CC[C@]1(C(=O)OC)[C@H]2C(=O)N(Cc3ccccc3)C(=O)[C@H]2[C@H]2CN=C(SCC3CC3)N21,-,80.9,-,.,-
O=C(CSc1nc2ccccc2n1S(=O)(=O)c1cccc([N+](=O)[O-])c1)NCCc1ccccc1,-,73,-,-,.
COc1ccccc1Nc1nc2cc(C)ccc2cc1C#N,-,-,-,-,-
Cc1n[nH]c(=S)n1-c1ccc(Cl)cc1,-,-,-,-,-
O=C(Cn1c(COc2ccccc2)nc2ccccc21)Nc1cc(Cl)cc(Cl)c1,68,-,.,-,.
CCc1noc(C)c1C(=O)OCC(=O)c1ccc(OC)c(OC)c1,-,.,-,-,-
C[C@H]1CN([C@@H](C)CO)C(=O)CCCn2nncc2CO[C@@H]1CN(C)C(=O)Cc1ccccc1,-,-,-,.,-
Cc1cc2c(cc1C)CSC(c1c(O)ccc3ccccc13)SC2,185,-,.,-,-
CCOc1ccccc1CN1CCN(C2CCN(c3ccccc3F)CC2)CC1CCO (stereo not given),-,-,-,-,-
CC1CCN(C(=S)Nc2ccc3nc4n(c(=O)c3c2)CCCCC4)CC1,-,-,.,-,-
SMILES,INS-1E GSIS act,HIV Env fusion,AF4-AF9 inh,NSD2 inh,PGC1a acetyl inh
C[C@H]1CN([C@@H](C)CO)C(=O)c2ccccc2-c2ccccc2CO[C@@H]1CN(C)Cc1cccc(C(F)(F)F)c1,55.9,.,-,.,-
COc1cc(CN(C)c2ccc(S(=O)(=O)N3CCCC3)cn2)ccc1OC(F)F,44,-,-,-,.
CCCN1[C@H](C(=O)N[C@@H](C)c2ccccc2)[C@@H](CO)[C@@H]2Cn3c(ccc(-c4cccc(F)c4)c3=O)[C@@H]21,-,64[16.7 µM],-,.,.
Cc1ccc(S(=O)(=O)N(C)C[C@H]2Oc3ncc(Br)cc3C(=O)N([C@@H](C)CO)C[C@@H]2C)cc1,-,77.4[16.7 µM],-,.,-
C=CCn1c(-c2csc(-c3ccc(OC)c(OC)c3)n2)n[nH]c1=S,83,-,-,-,-
NS(=O)(=O)c1ccc(N/N=C/c2ccc(O)cc2O)c([N+](=O)[O-])c1,-,-,-,-,-
Cc1ccc(C(C(=O)NC2CCCC2)N(C(=O)c2csnn2)C2CCCC2)o1 (stereo not given),-,-,.,-,-
CCc1ccc(OCC(=O)NC(NC(=S)Nc2ccccc2)C(Cl)(Cl)Cl)cc1 (stereo not given),199,-,.,-,-
C[C@@H]1CN([C@@H](C)CO)C(=O)Cc2cc(NC(=O)CCCN(C)C)ccc2O[C@@H]1CN(C)Cc1ccc(Oc2ccccc2)cc1,-,.,28,.,-
COc1cccc2c1C(CO)N1C(C#N)C3CC(C(=O)O)C(C1C2)N3C (stereo not given),-,.,-,.,66
COc1cccc(C2=Nn3c(nnc3-c3ccccc3O)SC2)c1,.,-,.,-,-
Cc1cc(OCC(=O)NC(C)C)cc(C)c1Br,-,.,-,-,.
CN(Cc1ccc(F)cc1)C(=O)c1cc(COc2ccc(-n3cncn3)cc2)on1,-,62.5,-,-,-
O=C(O)c1ccc(-n2c(-c3cc(-c4ccco4)[nH]n3)n[nH]c2=S)cc1,.,.,.,-,-
C[C@H]1CN([C@@H](C)CO)S(=O)(=O)c2ccc(-c3cccc(C#N)c3)cc2O[C@H]1CN(C)Cc1cccc(F)c1,-,74[16.7 µM],-,.,-
O=C(Cn1c(COc2ccccc2)nc2ccccc21)Nc1cc(Cl)ccc1Cl,.,-,-,-,.

# Screening data deposited in PubChem by Broad Institute.
